This is one part of a sample in which hits are shown more often than they occur.
DUX4 inh: blocks DUX4-driven transcriptional activation; 293T-iDUX4 ZSCAN4-Gaussia luciferase reporter, 24 h; hits give low values; activity change, negative = inhibition, % (test concentration not listed); hit rate 0.8% among 37,000; AID 1224904;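 active means mean inhibition of at least 10% in the main channel, exceeding the control channel by a set limit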;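 further: 0% = median of neutral control wells and -100% = median of positive control wells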
Numbers without * were called inactive; ! = not confirmed by another sample.

SMILES	DUX4 inh
OC[C@H]1[C@H](c2ccc(C#Cc3ccccc3)cc2)[C@H]2CN(CC3CCOCC3)CCCCN21	-8.1
COc1ccc2c3c([nH]c2c1)[C@@H](CO)N(Cc1ccncc1)CC31CN(C(=O)c2cccnc2)C1	18.0
COc1ccccc1S(=O)(=O)N1C[C@@H]2N[C@H](C1)C2c1ccc(-c2ccccc2C)cc1 (stereo partly drawn)	-42.1*!
C/C=C/c1ccc(C2[C@@H]3CN(S(=O)(=O)c4ccccc4F)C[C@H]2N3)cc1 (stereo partly drawn)	-6.0
O=C(C[C@H]1C[C@H]2c3cc(NC(=O)Cc4ccncc4)ccc3O[C@H]2[C@H](CO)O1)NCCc1ccccc1	-21.4*
C[C@H](CO)N1C[C@H](C)[C@@H](CN(C)Cc2cccc(O)c2)OCc2ccccc2-c2ccccc2C1=O	-0.1
O=C(C[C@H]1C[C@@H]2c3cc(NC(=O)CC4CC4)ccc3O[C@@H]2[C@H](CO)O1)NCc1cc(F)ccc1F	-4.3
O=C(c1ccccc1)N1CC[C@@H]2[C@@H](CO)Nc3ccc(C#Cc4cccc(F)c4)cc3[C@@H]21	-43.4*
O=C(C1CC1)N1CCCCN2[C@H](CO)[C@H](c3ccc(C#CC4CCCC4)cc3)[C@H]2C1	-0.6
O=S(=O)(c1ccccc1)N1CCCCN2[C@H](CO)[C@@H](c3ccc(-c4ccccc4)cc3)[C@@H]2C1	-5.3
Cc1ccccc1-c1ccc([C@@H]2[C@@H](CO)N3CCCCN(C(=O)NC4CCCC4)C[C@H]23)cc1	-8.6
CCCNC(=O)C[C@H]1CC[C@@H]2[C@H](COc3ccc(NC(=O)c4ccc(Cl)cc4)cc3C(=O)N2C)O1	-1.9
O=C(CC1CC1)N1CC(=O)N2[C@H](CO)[C@@H](c3ccc(-c4cccnc4)cc3)[C@H]2C1	8.7
COc1ccccc1NC(=O)N[C@@H]1C=C[C@@H](CC(=O)N[C@@H](C)c2ccccc2)O[C@H]1CO	8.8
C[C@@H]1CN([C@H](C)CO)C(=O)c2c(c3ccccc3n2C)-c2ccccc2CO[C@H]1CN(C)C(=O)c1cc(Cl)cc(Cl)c1	-40.9*
c1ncc(-c2ccc(C3[C@@H]4CN(Cc5cocn5)C[C@H]3N4)cc2)cn1 (stereo partly drawn)	12.4
COc1ccccc1CN1CC[C@@H]2[C@H](CO)Nc3ccc(C#Cc4ccccc4)cc3[C@@H]21	-8.3
CCCC(=O)N1CC2(C1)CN(Cc1ccncc1)[C@H](CO)c1[nH]c3cc(OC)ccc3c12	9.7
C[C@@H]1CN([C@H](C)CO)C(=O)c2cc(NC(=O)c3ccncc3)ccc2O[C@@H](C)CCCCO[C@H]1CN(C)S(=O)(=O)c1cn(C)cn1	1.3
CC(C)CC#Cc1ccc([C@@H]2[C@@H](CO)N3C(=O)CN(C(=O)c4cccc(F)c4)C[C@H]23)cc1	0.2
O=C(C1CCC1)N1CC[C@@H]2[C@@H](CO)Nc3ccc(-c4cccc(F)c4)cc3[C@@H]21	11.0
O=C(C[C@H]1CC[C@@H](NS(=O)(=O)c2ccccc2F)[C@H](CO)O1)NCCCN1CCOCC1	1.2
O=C(C[C@@H]1CC[C@@H]2[C@H](COC[C@@H](O)CN2Cc2ccccc2)O1)NCCCN1CCOCC1	10.2
CC(=O)N(C)C[C@@H]1OCc2ccccc2-c2c(n(C)c3ccccc23)C(=O)N([C@H](C)CO)C[C@@H]1C	18.6
N#C[C@@H]1[C@@H](c2ccccc2-c2cccc(F)c2)[C@@H](CO)N1C(=O)NC1CCCCC1	-29.2*
SMILES	DUX4 inh
OC[C@@H]1[C@H](c2ccc(C#Cc3ccccc3F)cc2)[C@H]2CN(CC3CCOCC3)CCCCN12	-21.0*
O=C(C[C@H]1C[C@H]2c3cc(NC(=O)Cc4ccncc4)ccc3O[C@H]2[C@@H](CO)O1)NCc1cc(F)ccc1F	-21.3*
CN1C[C@H]2[C@@H](c3ccccc31)[C@H](CO)N2S(=O)(=O)c1ccccc1	0.0
CC(C)CC#Cc1ccc([C@H]2[C@H](CO)N3CCCCN(S(=O)(=O)Cc4ccccc4)C[C@@H]23)cc1	2.1
CCCNC(=O)C[C@H]1CC[C@@H]2[C@H](COc3ccc(NC(=O)c4cccs4)cc3C(=O)N2C)O1	4.7
CN(C)CC(=O)Nc1ccc2c(c1)[C@H]1C[C@H](CC(=O)NCc3ccc(-c4ccccc4)cc3)O[C@@H](CO)[C@H]1O2	-9.0
Cc1ccc(CN2CC(=O)N3[C@H](C2)[C@H](c2ccc(-c4ccccc4F)cc2)[C@@H]3CO)cc1	1.7
COc1ccc(-c2ccc(C3[C@@H]4CN(S(=O)(=O)c5ccccc5C)C[C@H]3N4)cc2)cc1 (stereo partly drawn)	-42.4*!
C[C@@H]1CN([C@H](C)CO)C(=O)c2c(c3ccccc3n2C)-c2ccccc2CO[C@H]1CN(C)C(=O)Nc1ccccc1C(F)(F)F	-4.3
O=C(C[C@@H]1C[C@H]2c3cc(NC(=O)Cc4ccncc4)ccc3O[C@H]2[C@H](CO)O1)NCc1cc(F)ccc1F	-3.7

Screening results as filed in PubChem.
